In PubChem BioAssay (NCI):
The panel holds about 79,000 compounds, 15% with a hit somewhere; the sample as a whole holds those more often. The source made the active and inactive calls. No stated cut-off is given here; in the data, active means growth inhibition above about 70%; inactive means the rest.

How the values were obtained:
[1] = NCI Yeast Anticancer Drug Screen. Data for the mec2-1 strain (AID 157); details: S. cerevisiae mec2-1 strain, hits give high values
In short: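 Vehicle-treated cultures served as reference for growth inhibition of compound-exposed mec2-1 yeast.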

[2] = NCI Yeast Anticancer Drug Screen. Data for the rad14 strain (AID 159);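 further: 0% = growth of vehicle-treated control cultures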; details: S. cerevisiae rad14 strain growth inhibition, hits give high values
In short: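 Vehicle-treated cultures served as the baseline for growth inhibition of a DNA repair-mutant yeast strain exposed to each compound.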

[3] = NCI Yeast Anticancer Drug Screen. Data for the sgs1 mgt1 strain (AID 161);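 further: 0% = growth of cultures given vehicle only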; details: S. cerevisiae sgs1 mgt1 strain, hits give high values
In short: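 Read-out: growth inhibition vs vehicle controls. Cells: mutant yeast strain deficient in DNA damage repair.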

[4] = NCI Yeast Anticancer Drug Screen. Data for the CLN2oe strain (AID 163);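 further: 0% = growth of vehicle-only control cultures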; details: S. cerevisiae CLN2oe strain, hits give high values
In short: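 Inhibition relative to vehicle-treated yeast is reported. Cells: strain with genetic alteration in cell-cycle control, grown with compound.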

[5] = NCI Yeast Anticancer Drug Screen. Data for the cln2 rad14 strain (AID 165);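 further: 0% = growth equal to vehicle treated cultures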; details: S. cerevisiae cln2 rad14 strain, hits give high values
In short: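 Each compound was tested on cln2 rad14 yeast. Inhibition of growth was calculated against vehicle-exposed controls.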

[6] = NCI Yeast Anticancer Drug Screen. Data for the bub3 strain (AID 167); details: S. cerevisiae bub3 mutant strain, hits give high values
In short: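 Inhibition values come from growth of compound-treated mutant yeast normalised to vehicle-treated controls.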

[7] = NCI Yeast Anticancer Drug Screen. Data for the wt2 strain (AID 169);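 further: 0% = growth of vehicle-treated yeast cultures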; details: S. cerevisiae wt2 strain growth inhibition, hits give high values
In short: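 Inhibition of yeast growth was determined after compound treatment, normalised to controls receiving only vehicle.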

[8] = NCI Yeast Anticancer Drug Screen. Data for the sgs1 strain (AID 173);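 further: 0% = growth of vehicle-only control cultures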; details: S. cerevisiae sgs1 mutant, hits give high values
In short: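 Screen format: yeast with repair or checkpoint alterations, compound exposure, growth read relative to vehicle.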

[9] = NCI Yeast Anticancer Drug Screen. Data for the mlh1 rad18 strain (AID 175); details: S. cerevisiae mlh1 rad18 strain growth inhibition, hits give high values
In short: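 Vehicle-treated cultures served as the reference for growth inhibition in a yeast strain carrying DNA damage repair alterations exposed to each compound.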

[10] = NCI Yeast Anticancer Drug Screen. Data for the rad52 strain (AID 147);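 further: 0% = growth of vehicle-treated control cultures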; details: S. cerevisiae rad52 mutant growth inhibition, hits give high values
In short: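 Vehicle-treated cultures served as the reference for growth inhibition of compound-exposed yeast bearing a DNA repair mutation.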

[11] = NCI Yeast Anticancer Drug Screen. Data for the wt1 strain (AID 149);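 further: 0% = growth of vehicle-treated wt1 cultures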; details: S. cerevisiae wt1 strain (SPY 50644) growth inhibition, hits give high values
In short: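 Vehicle-normalised growth inhibition; strain wt1; compound exposure.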

[12] = NCI Yeast Anticancer Drug Screen. Data for the rad50EPP+ strain (AID 151);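 further: 0% = growth of vehicle-treated control cultures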; details: S. cerevisiae rad50 mutant strain, hits give high values
In short: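 In this screen, rad50EPP+ yeast were exposed to compounds. Growth inhibition was scored against vehicle-treated controls.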

[13] = NCI Yeast Anticancer Drug Screen. Data for the mgt1 strain (AID 153); details: S. cerevisiae mgt1 mutant growth inhibition, hits give high values
In short: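 mgt1 strain exposed; growth vs vehicle control recorded as inhibition.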

[14] = NCI Yeast Anticancer Drug Screen. Data for the rad50 strain (AID 155);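 further: 0% = growth of vehicle-only cultures of the same strain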; details: S. cerevisiae rad50 strain growth inhibition, hits give high values
In short: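 A DNA repair-deficient yeast mutant serves as the test organism; compound-induced growth inhibition is calculated against vehicle-treated cells.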

[15] = NCI Yeast Anticancer Drug Screen. Data for the mlh1 strain (AID 171);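 further: 0% = growth of vehicle-treated control cultures of the same strain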; details: S. cerevisiae mlh1 strain growth inhibition, hits give high values
In short: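 Vehicle-normalised growth inhibition of a repair- or checkpoint-altered yeast strain following compound treatment.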

[16] = NCI Yeast Anticancer Drug Screen. Data for the rad18 strain (AID 177); details: S. cerevisiae rad18 mutant growth inhibition, hits give high values
In short: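 Test articles were incubated with altered yeast defective in DNA damage repair. Results are given as inhibition of growth versus vehicle.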

[17] = at 5.0 µM (retest, dose inferred, filed as 0.5)
[18] = at 50.0 µM (retest, dose inferred, filed as 5.0)

Measured: growth inhibition

CC(C)OP(=O)(OC(C)C)C(=NCCO)NNc1ccc([N+](=O)[O-])cc1
active: [3]; at 50.0 µM 85% | [4]; at 100.0 µM 90% | [6]; at 33.0 µM 94% | [6]; at 100.0 µM 95% | [8]; at 11.0 µM 71% | [8]; at 33.0 µM 95% | [8]; at 100.0 µM 95% | [9]; [18] 96% | [9]; at 50.0 µM 72.9%
inactive: [1]; [17] -2% | [1]; at 11.0 µM -19% | [1]; at 33.0 µM 20% | [1]; [18] 33% | [1]; at 50.0 µM 28.1% | [1]; at 100.0 µM 40% | [2]; at 1.2 µM -10% | [2]; at 3.7 µM 3% | [2]; at 11.0 µM 4% | [2]; at 33.0 µM 3% | [2]; at 100.0 µM 42% | [3]; [17] 1% | [3]; [18] 23% | [4]; at 1.2 µM -17% | [4]; at 3.7 µM 3% | [4]; at 11.0 µM 4% | [4]; at 33.0 µM 44% | [5]; [17] 25% | [5]; [18] 48% | [5]; at 50.0 µM 9.95% | [6]; at 1.2 µM -15% | [6]; at 3.7 µM 22% | [6]; [17] 22% | [6]; at 11.0 µM 49% | [6]; [18] 62% | [6]; at 50.0 µM 56.7% | [7]; at 1.2 µM 1% | [7]; at 3.7 µM -3% | [7]; at 11.0 µM 8% | [7]; at 33.0 µM 26% | [7]; at 100.0 µM 50% | [8]; at 1.2 µM 24% | [8]; at 3.7 µM 39% | [9]; [17] 48%

Cc1oc2ccccc2c(=O)c1Cn1nnc2ccccc21
active: [14]; at 100.0 µM 73%
inactive: [10]; at 1.2 µM -1% | [10]; at 3.7 µM -2% | [10]; at 11.0 µM 0% | [10]; at 33.0 µM 9% | [10]; at 100.0 µM 56% | [11]; at 1.2 µM -2% | [11]; at 3.7 µM -1% | [11]; at 11.0 µM -2% | [11]; at 33.0 µM -6% | [11]; at 100.0 µM 6% | [12]; at 1.2 µM -1% | [12]; at 3.7 µM 3% | [12]; at 11.0 µM 8% | [12]; at 33.0 µM 17% | [12]; at 100.0 µM 35% | [13]; at 1.2 µM 0% | [13]; at 3.7 µM 2% | [13]; at 11.0 µM 0% | [13]; at 33.0 µM 2% | [13]; at 100.0 µM 26% | [14]; at 1.2 µM -3% | [14]; at 3.7 µM -1% | [14]; [17] -20% | [14]; at 11.0 µM -1% | [14]; at 33.0 µM 13% | [14]; [18] 47% | [14]; at 50.0 µM 4.55% | [1]; at 1.2 µM -2% | [1]; at 3.7 µM -3% | [1]; [17] 1% | [1]; at 11.0 µM -2% | [1]; at 33.0 µM 1% | [1]; [18] 5% | [1]; at 50.0 µM 14.6% | [1]; at 100.0 µM 36% | [2]; at 1.2 µM -1% | [2]; at 3.7 µM -1% | [2]; at 11.0 µM 1% | [2]; at 33.0 µM 8% | [2]; at 100.0 µM 36% | [3]; [17] -1% | [3]; [18] 22% | [3]; at 50.0 µM 16.9% | [4]; at 1.2 µM 0% | [4]; at 3.7 µM 0% | [4]; at 11.0 µM -4% | [4]; at 33.0 µM -5% | [4]; at 100.0 µM 19% | [5]; [17] 9% | [5]; [18] 50% | [5]; at 50.0 µM 15.7% | [6]; at 1.2 µM -1% | [6]; at 3.7 µM -2% | [6]; [17] 3% | [6]; at 11.0 µM 0% | [6]; at 33.0 µM 10% | [6]; [18] 41% | [6]; at 50.0 µM 21.9% | [6]; at 100.0 µM 67% | [15]; at 1.2 µM -1% | [15]; at 3.7 µM -2% | [15]; at 11.0 µM -2% | [15]; at 33.0 µM 1% | [15]; at 100.0 µM 43% | [8]; at 1.2 µM 0% | [8]; at 3.7 µM 1% | [8]; at 11.0 µM 2% | [8]; at 33.0 µM 12% | [8]; at 100.0 µM 68% | [9]; [17] -1% | [9]; [18] 27% | [9]; at 50.0 µM -11.3% | [16]; at 1.2 µM -2% | [16]; at 3.7 µM -2% | [16]; at 11.0 µM 1% | [16]; at 33.0 µM 15% | [16]; at 100.0 µM 55%
